# From PubChem BioAssay (NCI)
# The panel holds about 83,000 compounds, 20% with a hit somewhere; the sample as a whole holds those more often.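 Values shown are percent growth following 48 h exposure of cells in 96-well plates to a single concentration of compound; below 10 was considered active.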 A number with no mark means an inactive call. Activity calls are given as the source filed them.
# Tested on: OVCAR-4 ovarian
# Assay: NCI-60 one-dose screen, 48 h (100 = growth as untreated, 0 = no growth, -100 = all killed)
# Details: 10 µM
row,Structure (SMILES),growth
1,O=C(COc1ccc(-c2nc3ccccc3[nH]2)cc1)N=Nc1c(O)[nH]c2ccccc12,15.5%
2,C[C@]12CC[C@H]3[C@@H](CC=C4C[C@@H](O)CC[C@@]43C)[C@@H]1CC[C@@H]2C(=O)C/C=N/O,83.6%
3,COc1ccc(N2CCN(c3nc(-c4ccccc4)c(C#N)c(=O)[nH]3)CC2)cc1,102%
4,CCCCCCCCCCCC(=O)NCCCN(C)C,96.5%
5,COc1cccc(-c2nnc(COc3ccc(-c4nc5ccccc5[nH]4)cc3OC)o2)c1,103%
6,N/C(=N\O)c1cn(C2OC(CO)C(O)C2O)c2ncnc(N)c12 (stereo unspecified),-21.6% (active)
7,Nc1ccc(C2=CC(c3ccc(Cl)cc3)N3C=CSC3=N2)cc1 (stereo unspecified),0.424% (active)
8,O=[N+]([O-])c1cc2ncccc2c2ncccc12,103%
9,O=C(CCc1ccccc1)N1CCN(C(=O)CCc2ccccc2)CC1,101%
10,COc1ccc(CCc2nc3cc(-c4c(C)noc4C)ccc3n2CCN2CCOCC2)cc1,30.8%
11,CCOC(=O)C(=O)Cc1cccnn1,102%
12,FC(F)(F)c1ccc(-c2nc(-c3nc4cc(Cl)c(Cl)cc4[nH]3)c3ccccn23)cc1,4.24% (active)
13,COc1cc(CSc2nc3ccc(C)cc3c(=O)n2-c2ccccc2)cc(OC)c1OC,57.2%
14,CC(C)C[C@H](NC(=O)Cn1ccc2ccccc2c1=O)B(O)O,93.3%
15,CCCCC(=O)N(c1ccc(Nc2c3ccccc3nc3cc([N+](=O)[O-])ccc23)cc1)S(C)(=O)=O,81%
16,N#Cc1ncc(-c2cc(F)ccc2F)c(NC2CCCCCC2)n1,80.3%
17,Cc1nnc2c3nnc(-c4ccc(Cl)cc4)n3c3ccccc3n12,115%
18,O=CNc1c(Cl)cc2c(c1Cl)Cc1cc([N+](=O)[O-])ccc1-2,50.8%
19,O=C(Nc1ccc(OS(=O)(=O)Cc2ccccc2)cc1)C12CC3CC(CC(C3)C1)C2,78.7%

row,Structure (SMILES),growth
1,COc1cc(CSc2nc3ccc(C)cc3c(=O)n2Cc2ccccc2)cc(OC)c1OC,53.1%
2,CC(=O)[C@H]1CC[C@H]2[C@@H]3CC[C@@H]4CC=C(C=O)C[C@]4(C)[C@H]3CC[C@]12C,99%
3,O=[N+]([O-])c1ccc(Br)o1,122%
4,CCc1nn2c(-c3cc(OC)c(OC)c(OC)c3)c(-c3cc(OC)c(OC)c(OC)c3)nc2s1,72.6%
5,N#Cc1c2c([nH]c(=O)c1C(N)=O)CCCCC2,116%
6,COC(=O)[C@]12CC[C@@H](C)[C@H](C)[C@@H]1C1=CC[C@@H]3[C@@]4(C)CC(=O)[C@H](O)[C@@]5(C)COC(=C45)C[C@@]3(C)[C@]1(C)CC2,-85.3% (active)
7,C=CCNCCCN1C(=O)c2ccc3c4c(ccc(c24)C1=O)C(=O)N(CCCNCC=C)C3=O,-98.5% (active)
8,COc1ccc(Cn2cc3c(c2-c2cc(OC)c(OC)c(OC)c2)CCc2cnoc2-3)cc1N,37.6%
9,Cc1ccc2nc(-c3ccc(OCC(=O)N=Nc4c(O)[nH]c5ccccc45)cc3)[nH]c2c1,11.6%
10,COc1cc(OC)cc(-c2n/c(=C\c3c(O)[nH]c4ccc(OC)cc34)cc3c2=Nc2ccccc2-3)c1,15.3%
11,O=c1ccc2nc(-c3ccccc3)nn(-c3ccccc3)c-2c1,-40.7% (active)
12,NS(=O)(=O)c1ccc(N2N=C(c3ccc(-c4ccccc4)cc3)CC2c2ccc(Cl)cc2)cc1 (stereo unspecified),76.1%
13,O=C(NC1CCCC1)c1ccc(N2CCC(NCc3cccc(C(F)(F)F)c3)CC2)cc1,89.5%
14,COc1cc(OC)cc(-c2ccc(-c3ccc(C(=N)N)cn3)o2)c1,23.1%
15,COc1ccc(-c2oncc2-c2cc(OC)c3c(c2)OCO3)cc1,66.2%
16,COc1cc2ccnc(C=O)c2cc1OC,80.9%
17,N#Cc1ccc(-n2cnc(NC(=O)[C@H]3CCN(C#N)C3)c2)cc1,28.9%
18,Oc1ccccc1-c1nnc(Cn2c(Cc3cccc4ccccc34)nc3ccccc32)o1,99.2%
19,Fc1ccc(Nc2ccnc(N3CCN(c4ccnc5cc(Cl)ccc45)CC3)n2)cc1,33.1%

# Tested on: SK-OV-3 ovarian
# Assay: as above
# Details: 10 µM
row,Structure (SMILES),growth
1,O=C(COc1ccc(-c2nc3ccccc3[nH]2)cc1)N=Nc1c(O)[nH]c2ccccc12,105%
2,C[C@]12CC[C@H]3[C@@H](CC=C4C[C@@H](O)CC[C@@]43C)[C@@H]1CC[C@@H]2C(=O)C/C=N/O,97.1%
3,COc1ccc(N2CCN(c3nc(-c4ccccc4)c(C#N)c(=O)[nH]3)CC2)cc1,96.6%
4,CCCCCCCCCCCC(=O)NCCCN(C)C,95.6%
5,COc1cccc(-c2nnc(COc3ccc(-c4nc5ccccc5[nH]4)cc3OC)o2)c1,107%
6,N/C(=N\O)c1cn(C2OC(CO)C(O)C2O)c2ncnc(N)c12 (stereo unspecified),-30.2% (active)
7,Nc1ccc(C2=CC(c3ccc(Cl)cc3)N3C=CSC3=N2)cc1 (stereo unspecified),-51% (active)
8,O=[N+]([O-])c1cc2ncccc2c2ncccc12,94.4%
9,O=C(CCc1ccccc1)N1CCN(C(=O)CCc2ccccc2)CC1,115%
10,COc1ccc(CCc2nc3cc(-c4c(C)noc4C)ccc3n2CCN2CCOCC2)cc1,88.1%
11,CCOC(=O)C(=O)Cc1cccnn1,106%
12,FC(F)(F)c1ccc(-c2nc(-c3nc4cc(Cl)c(Cl)cc4[nH]3)c3ccccn23)cc1,38%
13,COc1cc(CSc2nc3ccc(C)cc3c(=O)n2-c2ccccc2)cc(OC)c1OC,13.6%
14,CC(C)C[C@H](NC(=O)Cn1ccc2ccccc2c1=O)B(O)O,96.7%
15,CCCCC(=O)N(c1ccc(Nc2c3ccccc3nc3cc([N+](=O)[O-])ccc23)cc1)S(C)(=O)=O,80%
16,N#Cc1ncc(-c2cc(F)ccc2F)c(NC2CCCCCC2)n1,91.6%
17,Cc1nnc2c3nnc(-c4ccc(Cl)cc4)n3c3ccccc3n12,92.5%
18,O=CNc1c(Cl)cc2c(c1Cl)Cc1cc([N+](=O)[O-])ccc1-2,68%
19,O=C(Nc1ccc(OS(=O)(=O)Cc2ccccc2)cc1)C12CC3CC(CC(C3)C1)C2,87.3%

row,Structure (SMILES),growth
1,COc1cc(CSc2nc3ccc(C)cc3c(=O)n2Cc2ccccc2)cc(OC)c1OC,23.9%
2,CC(=O)[C@H]1CC[C@H]2[C@@H]3CC[C@@H]4CC=C(C=O)C[C@]4(C)[C@H]3CC[C@]12C,95.8%
3,O=[N+]([O-])c1ccc(Br)o1,104%
4,CCc1nn2c(-c3cc(OC)c(OC)c(OC)c3)c(-c3cc(OC)c(OC)c(OC)c3)nc2s1,59.5%
5,N#Cc1c2c([nH]c(=O)c1C(N)=O)CCCCC2,91.6%
6,COC(=O)[C@]12CC[C@@H](C)[C@H](C)[C@@H]1C1=CC[C@@H]3[C@@]4(C)CC(=O)[C@H](O)[C@@]5(C)COC(=C45)C[C@@]3(C)[C@]1(C)CC2,-68.3% (active)
7,C=CCNCCCN1C(=O)c2ccc3c4c(ccc(c24)C1=O)C(=O)N(CCCNCC=C)C3=O,-36.9% (active)
8,COc1ccc(Cn2cc3c(c2-c2cc(OC)c(OC)c(OC)c2)CCc2cnoc2-3)cc1N,2.09% (active)
9,Cc1ccc2nc(-c3ccc(OCC(=O)N=Nc4c(O)[nH]c5ccccc45)cc3)[nH]c2c1,99.5%
10,COc1cc(OC)cc(-c2n/c(=C\c3c(O)[nH]c4ccc(OC)cc34)cc3c2=Nc2ccccc2-3)c1,126%
11,O=c1ccc2nc(-c3ccccc3)nn(-c3ccccc3)c-2c1,59.1%
12,NS(=O)(=O)c1ccc(N2N=C(c3ccc(-c4ccccc4)cc3)CC2c2ccc(Cl)cc2)cc1 (stereo unspecified),95%
13,O=C(NC1CCCC1)c1ccc(N2CCC(NCc3cccc(C(F)(F)F)c3)CC2)cc1,98.4%
14,COc1cc(OC)cc(-c2ccc(-c3ccc(C(=N)N)cn3)o2)c1,31.2%
15,COc1ccc(-c2oncc2-c2cc(OC)c3c(c2)OCO3)cc1,19.7%
16,COc1cc2ccnc(C=O)c2cc1OC,106%
17,N#Cc1ccc(-n2cnc(NC(=O)[C@H]3CCN(C#N)C3)c2)cc1,62.5%
18,Oc1ccccc1-c1nnc(Cn2c(Cc3cccc4ccccc34)nc3ccccc32)o1,98.7%
19,Fc1ccc(Nc2ccnc(N3CCN(c4ccnc5cc(Cl)ccc45)CC3)n2)cc1,56%
